From PubChem BioAssay (EPA / NIEHS)
Activity calls are given as the source filed them. The calls were made as follows: active = hit-call score of the fitted dose curve at least 0.9, where 1 is the maximum; inactive = score below 0.9.

test: ATG_TCF_b_cat_CIS: Attagene CIS-FACTORIAL HepG2 Assay for human T-Cell-Factor with beta-catenin (TCF/b-cat) (AID 2282965); conditions: HepG2 TCF/beta-catenin cis-reporter transcription, actives raise or lower the signal
Protocol: ATG_CIS is a cell-based, multiplexed-readout assay that uses HepG2, a human liver cell line, with measurements taken at 24 hours after chemical dosing in a 24-well plate.ATG_TCF_b_cat_CIS is one of 52 assay component(s) measured or calculated from the ATG_CIS assay. It is designed to make measurements of mRNA induction, a form of inducible reporter, as detected with fluorescence intensity signals by Reverse transcription polymerase chain reaction (RT-PCR) and Capillary electrophoresis technology.Data from the assay component ATG_TCF_b_cat_CIS was analyzed into 1 assay endpoint. This assay endpoint, ATG_TCF_b_cat_CIS, was analyzed with bidirectional fitting relative to DMSO as the negative control and baseline of activity. Using a type of inducible reporter, measures of mRNA for gain or loss-of-signal activity can be used to understand the reporter gene at the transcription factor-level as they relate to the gene TCF7 and TCF7L2 and LEF1 and TCF7L1. Furthermore, this assay endpoint can be referred to as a primary readout, because this assay has produced multiple assay endpoints where this one serves a reporter gene function. To generalize the intended target to other relatable targets, this assay endpoint is annotated to the dna binding intended target family, where the subfamily is HMG box protein.
Human liver HepG2 cells are transiently transfected with multiple reporter transcription units (MRTUs) in 6-well plates using FuGene 6 reagent (Roche; 3 ml FuGene/1 mg DNA). The MRTU constructs are regulated by a cis-regulating element (promoter). […] A major difference between the CIS and TRANS system is that in CIS activities of endogenous TFs are measured, whereas the TRANS assay evaluates changes in activities of exogenous, chimeric NR-Gal4 proteins. […] At the end of 24 hour incubation, total RNA was isolated using TriZol reagent (Invitrogen). The isolated RNA is then reverse-transcribed using oligo(dT) primer and Mo-MLV reverse transcriptase (Invitrogen) with DNAse I (Ambion) treatment for 30 min. The one-tenth of the produced cDNA was amplified by PCR using Taq DNA polymerase (Invitrogen) and two reporter sequence-specific primers. The PCR products were fluorescently labeled by primer extension with 6-arboxyfluorescein (6-FAM) 5'-labeled reporter sequence-specific primer (2 min at 95 C, 20 s at 68 C and 10 min at 72 C) and these products were digested with 5U of HpaI (New England Biolabs) for 2h at 37 C. The fragments were purified using Qiaquick PCR columns (Qiagen), analyzed on an ABI 3130xL genetic analyzer (Applied Biosystems) with peak positions identified by using a set of X-rhodamine (ROX)-labeled MapMarker1000 molecular weight standards (BioVentures). The raw capillary electrophoresis data was processed using Attagraph software (Attagene).

Row | Structure (SMILES) | outcome | AC50
1 | CCOC(=O)c1ccccc1 | inactive | –
2 | O=C(O)c1ccccc1C(=O)O | inactive | –
3 | Sc1nc2ccccc2s1 | inactive | –
4 | COC(OC)C(C)c1ccccc1 (stereo not given) | inactive | –
5 | c1ccc(CNc2ncnc3nc[nH]c23)cc1 | inactive | –
6 | CCC(C)C1N=C(C)C(C)S1 (stereo not given) | inactive | –
7 | O=[N+]([O-])c1ccc2nc[nH]c2c1 | inactive | –
8 | CC/C=C/CCO | inactive | –
9 | CC/C=C\CCCCCO | inactive | –
10 | CC1=C(CC(=O)O)c2cc(F)ccc2/C1=C\c1ccc(S(C)=O)cc1 (stereo not given) | inactive | –
11 | CC1(C)S[C@@H]2[C@H](NC(=O)[C@H](N)c3ccccc3)C(=O)N2[C@H]1C(=O)O | inactive | –
12 | C=C1CC[C@H]2C[C@@H]1C2(C)C | inactive | –
13 | C1=CCC=C1 | inactive | –
14 | CCO[Si](CCCN)(OCC)OCC | inactive | –
15 | CC=CC(=O)O | inactive | –
16 | CC(C)CC(=O)CC(C)C | inactive | –
17 | CC(=O)OC(C)(C)Cc1ccccc1 | inactive | –
18 | CC/C=C\CC1=C(C)CCC1=O | inactive | –
19 | Cc1cc2nc3c(=O)[nH]c(=O)nc-3n(C[C@H](O)[C@H](O)[C@H](O)CO)c2cc1C | inactive | –
20 | CCCCCCC(O)CCCCCCCCCCC(=O)OC (stereo not given) | inactive | –

Row | Structure (SMILES) | outcome | AC50
21 | CC1=NN(c2cc(Cl)c(S(=O)(=O)O)cc2Cl)C(=O)C1N=Nc1ccc(S(=O)(=O)O)cc1 (stereo not given) | inactive | –
22 | CO[Si](CCCNCCN)(OC)OC | inactive | –
23 | CN(C)c1ccc(C(c2ccccc2)c2ccc(N(C)C)cc2)cc1 | inactive | –
24 | CCCCC(CC)COC(=O)CS (stereo not given) | inactive | –
25 | CCCCCCCCCCC1CO1 (stereo not given) | inactive | –
26 | CC[N+](CC)(CC(=O)Nc1c(C)cccc1C)Cc1ccccc1 (tested in a mixture with another compound) | inactive | –
27 | CCCCCCCC#N | inactive | –
28 | COC(=O)[C@]1(C)CCC[C@@]2(C)[C@H]1CC=C1C=C(C(C)C)CC[C@@H]12 | inactive | –
29 | C=CCOC(=O)C(=C)C | inactive | –
30 | CCCCCCOC(=O)CCCCCCCC(=O)OCCCCCC | inactive | –
31 | COc1ccc2ccccc2c1 | inactive | –
32 | Clc1ccc(Sc2cc(Cl)c(Cl)cc2Cl)cc1 | inactive | –
33 | CCCC(=O)OC/C=C(\C)CCC=C(C)C | inactive | –
34 | Oc1cccc2ccccc12 | – | 100 µM (active)
35 | C=CC(C)(CCC=C(C)C)OC(=O)c1ccccc1 (stereo not given) | inactive | –
36 | OCCOCCOCCOCCOCCO | inactive | –
37 | C/C=C(\C)C(=O)OCC/C=C\CC | inactive | –
38 | Cc1ccnc(N)c1 | inactive | –
39 | CCCc1c(OCCCCc2nn[nH]n2)ccc(C(C)=O)c1O | inactive | –
40 | CCCCn1cc[n+](C)c1 | inactive | –
